Measurements published in PubChem BioAssay AID1159580 (chemical genetic matrix, 2015).
About 2,000 (36%) of roughly 5,500 compounds were called active. Inconclusive results (about 18%) are left out. Cut-off read from the data, not from the text of the source: active = normalized growth mostly below about 0.91 (no sharp cut-off); inconclusive = no clear call, values can overlap the other calls; inactive = mostly above about 0.92. The list shows a part of the results.

Test: chemical genetic growth profiling, strain panel (AID 1159580);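 note: tested at 20 µM; growth read once vehicle control cultures reached saturation at 30 °C; 1 = growth at the plate median or of vehicle wells; lower values mean less growth of the strain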
Settings: growth OD
[1] = S. cerevisiae deletion strains, locus YAL013W, strain DEP1, active compounds read low
[2] = S. cerevisiae deletion strains, locus YAL040C, strain CLN3, active compounds read low
[3] = S. cerevisiae deletion strains, locus YCL061C, strain MRC1 (second series), active compounds read low
[4] = S. cerevisiae deletion strains, locus YDR363W, strain ESC2, active compounds read low
[5] = S. cerevisiae deletion strains, locus YER002W, strain NOP16, active compounds read low
[6] = S. cerevisiae deletion strains, locus YJR075W, strain HOC1, active compounds read low
[7] = S. cerevisiae deletion strains, locus YMR263W, strain SAP30, active compounds read low
[8] = S. cerevisiae deletion strains, locus YMR307W, strain GAS1, active compounds read low
[9] = S. cerevisiae deletion strains, locus YNL153C, strain GIM3, active compounds read low
[10] = S. cerevisiae deletion strains, locus YNL175C, strain NOP13, active compounds read low
[11] = S. cerevisiae deletion strains, locus YNL197C, strain WHI3, active compounds read low
[12] = S. cerevisiae deletion strains, locus YNL224C, strain SQS1, active compounds read low
[13] = S. cerevisiae deletion strains, locus YNL322C, strain KRE1, active compounds read low
[14] = S. cerevisiae deletion strains, locus YOR083W, strain WHI5 (second series), active compounds read low
[15] = S. cerevisiae deletion strains, locus YPL055C, strain LGE1, active compounds read low
[16] = S. cerevisiae deletion strains, locus YBR229C, strain ROT2, active compounds read low
[17] = S. cerevisiae deletion strains, locus YDL101C, strain DUN1, active compounds read low
[18] = S. cerevisiae deletion strains, locus YDR150W, strain NUM1, active compounds read low
[19] = S. cerevisiae deletion strains, locus YEL061C, strain CIN8, active compounds read low
[20] = S. cerevisiae deletion strains, locus YGR078C, strain PAC10, active compounds read low
[21] = S. cerevisiae deletion strains, locus YHR030C, strain SLT2, active compounds read low
[22] = S. cerevisiae deletion strains, locus YHR087W, strain rtc3, active compounds read low
[23] = S. cerevisiae deletion strains, locus YJR043C, strain POL32, active compounds read low
[24] = S. cerevisiae deletion strains, locus YLR039C, strain RIC1, active compounds read low
[25] = S. cerevisiae deletion strains, locus YLR058C, strain SHM2 (second series), active compounds read low
[26] = S. cerevisiae deletion strains, locus YLR085C, strain ARP6, active compounds read low
[27] = S. cerevisiae deletion strains, locus YLR262C, strain YPT6, active compounds read low
[28] = S. cerevisiae deletion strains, locus YML094W, strain GIM5, active compounds read low
[29] = S. cerevisiae deletion strains, locus YMR219W, strain ESC1, active compounds read low
[30] = S. cerevisiae deletion strains, locus YNL298W, strain CLA4 (second series), active compounds read low
[31] = S. cerevisiae deletion strains, locus YNR030W, strain Alg12, active compounds read low
[32] = S. cerevisiae deletion strains, locus YOL006C, strain TOP1, active compounds read low
[33] = S. cerevisiae deletion strains, locus YPL241C, strain CIN2, active compounds read low
[34] = S. cerevisiae deletion strains, locus YPR135W, strain CTF4, active compounds read low
[35] = S. cerevisiae deletion strains, locus YJL187C, strain SWE1, active compounds read low
[36] = S. cerevisiae strains, strain wild type, active compounds read low

Measured: normalized growth

C[C@@H](NC(=O)/C(C#N)=C/c1ccc(O)c(O)c1)c1ccccc1
inactive: [1] 0.997 | [2] 0.993 | [3] 0.983 | [4] 1.01 | [5] 0.998 | [6] 0.963 | [7] 1 | [8] 1.01 | [9] 0.978 | [10] 1 | [11] 1 | [12] 1.01 | [13] 1.01 | [14] 1.01 | [15] 0.932

CCCc1cc(=O)oc2c1c(C)nn2-c1ccccc1
inactive: [16] 0.94 | [17] 0.954 | S. cerevisiae deletion strains, locus YDL134C, strain PPH21, active compounds read low 0.938 | [18] 0.978 | [20] 0.935 | [23] 0.998 | [28] 0.921 | [7] 0.956 | [13] 0.944
active: [1] 0.932 | [19] 0.885 | [21] 0.432 | [22] 0.862 | [6] 0.869 | [24] 0.786 | [25] 0.923 | [26] 0.539 | [27] 0.744 | [29] 0.938 | [9] 0.864 | [30] 0.839 | [31] 0.875 | [32] 0.599 | [15] 0.799 | [33] 0.782 | [34] 0.552

CCCc1cc(=O)oc2cc(OCC(=O)OCC)ccc12
inactive: [1] 0.997 | [16] 0.971 | [17] 0.945 | [18] 0.986 | [19] 0.963 | [20] 0.985 | [21] 0.759 | [22] 0.963 | [35] 0.991 | [23] 1 | [6] 0.972 | S. cerevisiae deletion strains, locus YKL190W, strain CNB1, active compounds read low 0.995 | [24] 0.925 | [25] 0.991 | [26] 0.913 | [27] 0.958 | [28] 0.883 | [29] 0.987 | [7] 1.03 | [9] 0.98 | [30] 0.961 | [13] 0.995 | [31] 0.965 | [32] 0.864 | [15] 0.922 | [33] 1.04 | [34] 0.82 | [36] 0.99

Cc1nn(-c2cccc(Cl)c2)c2oc(=O)cc(C(F)(F)F)c12
inactive: S. cerevisiae deletion strains, locus YAR019C, strain CDC15, active compounds read low 0.977 | S. cerevisiae deletion strains, locus YBL105C, strain PKC1, active compounds read low 0.966 | S. cerevisiae deletion strains, locus YBR135W, strain CKS1, active compounds read low 0.975 | S. cerevisiae deletion strains, locus YBR136W, strain MEC1, active compounds read low 0.974 | S. cerevisiae deletion strains, locus YBR160W, strain CDC28, active compounds read low 0.974 | S. cerevisiae deletion strains, locus YDL017W, strain CDC7, active compounds read low 0.968 | S. cerevisiae deletion strains, locus YDL028C, strain MPS1, active compounds read low 0.979 | [17] 0.961 | S. cerevisiae deletion strains, locus YDL108W, strain KIN28, active compounds read low 0.968 | S. cerevisiae deletion strains, locus YDL132W, strain cdc53, active compounds read low 0.972 | S. cerevisiae deletion strains, locus YDR052C, strain DBF4, active compounds read low 0.96 | S. cerevisiae deletion strains, locus YDR054C, strain cdc34, active compounds read low 0.973 | S. cerevisiae deletion strains, locus YDR226W, strain ADK1, active compounds read low 0.962 | S. cerevisiae deletion strains, locus YFL009W, strain cdc4, active compounds read low 0.964 | S. cerevisiae deletion strains, locus YFL029C, strain CAK1, active compounds read low 0.976 | S. cerevisiae deletion strains, locus YFR003C, strain YPI1, active compounds read low 0.966 | S. cerevisiae deletion strains, locus YFR028C, strain CDC14, active compounds read low 0.971 | S. cerevisiae deletion strains, locus YHR205W, strain SCH9, active compounds read low 0.615 | S. cerevisiae deletion strains, locus YIL147C, strain SLN1, active compounds read low 0.976 | S. cerevisiae deletion strains, locus YJL128C, strain PBS2, active compounds read low 0.95 | S. cerevisiae deletion strains, locus YJR016C, strain ILV3, active compounds read low 0.976 | S. cerevisiae deletion strains, locus YKL101W, strain HSL1, active compounds read low 0.776 | S. cerevisiae deletion strains, locus YKL193C, strain SDS22, active compounds read low 0.975 | S. cerevisiae deletion strains, locus YMR001C, strain CDC5, active compounds read low 0.962 | S. cerevisiae deletion strains, locus YMR205C, strain PFK2 (second series), active compounds read low 0.78 | S. cerevisiae deletion strains, locus YMR277W, strain FCP1, active compounds read low 0.98 | S. cerevisiae deletion strains, locus YNL006W, strain LST8, active compounds read low 0.977 | S. cerevisiae deletion strains, locus YNL161W, strain CBK1, active compounds read low 0.968 | S. cerevisiae deletion strains, locus YNL207W, strain RIO2, active compounds read low 0.963 | S. cerevisiae deletion strains, locus YNL222W, strain SSU72, active compounds read low 0.975 | S. cerevisiae deletion strains, locus YOL078W, strain AVO1, active compounds read low 0.97 | S. cerevisiae deletion strains, locus YOR061W, strain CKA2, active compounds read low 0.681 | S. cerevisiae deletion strains, locus YOR329C, strain SCD5, active compounds read low 0.964 | S. cerevisiae deletion strains, locus YPL209C, strain IPL1, active compounds read low 0.972 | S. cerevisiae deletion strains, locus YPR025C, strain CCL1, active compounds read low 0.968 | S. cerevisiae deletion strains, locus YPR106W, strain ISR1, active compounds read low 0.979 | S. cerevisiae deletion strains, locus YPR111W, strain DBF20, active compounds read low 0.96 | S. cerevisiae deletion strains, strain NNK1, active compounds read low 0.978 | S. cerevisiae deletion strains, strain TSCII, active compounds read low 0.967
active: S. cerevisiae deletion strains, locus YDL214C, strain PRR2, active compounds read low 0.609 | S. cerevisiae deletion strains, locus YDR477W, strain SNF1, active compounds read low 0.566 | S. cerevisiae deletion strains, locus YER123W, strain YCK3, active compounds read low 0.342 | S. cerevisiae deletion strains, locus YER133W, strain GLC7, active compounds read low 0.48 | S. cerevisiae deletion strains, locus YFR019W, strain FAB1, active compounds read low 0.572 | S. cerevisiae deletion strains, locus YGR040W, strain KSS1, active compounds read low 0.654 | S. cerevisiae deletion strains, locus YGR052W, strain FMP48, active compounds read low 0.538 | S. cerevisiae deletion strains, locus YGR092W, strain DBF2, active compounds read low 0.367 | [21] 0.154 | S. cerevisiae deletion strains, locus YHR079C, strain IRE1, active compounds read low 0.231 | S. cerevisiae deletion strains, locus YHR082C, strain KSP1, active compounds read low 0.508 | S. cerevisiae deletion strains, locus YJL095W, strain BCK1, active compounds read low 0.359 | S. cerevisiae deletion strains, locus YJL157C, strain FAR1, active compounds read low 0.467 | S. cerevisiae deletion strains, locus YJR066W, strain TOR1 (second series), active compounds read low 0.552 | S. cerevisiae deletion strains, locus YJR066W, strain TOR1, active compounds read low 0.343 | S. cerevisiae deletion strains, locus YKL048C, strain ELM1, active compounds read low 0.753 | S. cerevisiae deletion strains, locus YKL067W, strain YNK1, active compounds read low 0.705 | S. cerevisiae deletion strains, locus YKL203C, strain TOR2, active compounds read low 0.614 | S. cerevisiae deletion strains, locus YLR113W, strain HOG1, active compounds read low 0.35 | S. cerevisiae deletion strains, locus YLR133W, strain CKI1, active compounds read low 0.545 | S. cerevisiae deletion strains, locus YLR403W, strain SFP1, active compounds read low 0.393 | S. cerevisiae deletion strains, locus YML070W, strain DAK1, active compounds read low 0.515 | S. cerevisiae deletion strains, locus YNL020C, strain ARK1, active compounds read low 0.574 | S. cerevisiae deletion strains, locus YNL183C, strain NPR1, active compounds read low 0.464 | S. cerevisiae deletion strains, locus YNL307C, strain MCK1 (second series), active compounds read low 0.536 | S. cerevisiae deletion strains, locus YOL136C, strain PFK27, active compounds read low 0.342 | S. cerevisiae deletion strains, locus YOR119C, strain RIO1, active compounds read low 0.544 | S. cerevisiae deletion strains, locus YOR231W, strain MKK1, active compounds read low 0.501 | S. cerevisiae deletion strains, locus YPL031C, strain PHO85, active compounds read low 0.535 | S. cerevisiae deletion strains, locus YPL153C, strain RAD53, active compounds read low 0.6 | S. cerevisiae deletion strains, locus YPL204W, strain HRR25, active compounds read low 0.469 | S. cerevisiae deletion strains, locus YPL256C, strain CLN2, active compounds read low 0.201

O=C(O)C1C2CCC1C(O)C2 (centres undefined)
inactive: [1] 0.99 | [16] 1.02 | [17] 0.981 | [18] 1 | [19] 1.02 | [20] 0.998 | [21] 0.98 | [22] 0.99 | [35] 1.02 | [23] 1 | [6] 1.02 | [24] 0.967 | [25] 1.02 | [26] 1.03 | [27] 0.968 | [28] 1.01 | [29] 0.998 | [7] 0.998 | [8] 1.01 | [9] 0.976 | [30] 1 | [13] 1 | [31] 1.01 | [32] 0.972 | [15] 1.03 | [33] 0.997 | [34] 0.979 | [36] 0.967

NC(=O)c1ncn(C2OC(CO)C(O)C2O)c1O (centres undefined)
inactive: [1] 1.01 | [2] 1.01 | [3] 1.01 | [4] 1.01 | [5] 1 | S. cerevisiae deletion strains, locus YNL128W, strain TEP1, active compounds read low 0.998 | [9] 1.02 | [10] 1 | [11] 1.01 | [12] 1 | [14] 1.02
